Each structure is given as a SMILES string. The source made the active and inactive calls.

Our source for the composite z-score and z-score values is PubChem BioAssay.

Experiment [1] in a line: small molecules captured by biotinylated probe aFSTL3 – biochemical, small-molecule microarray, fluorescence 635/667, stem cell growth factor project, primary screen (AID 1064).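 Note: measures binding of the biotinylated anti-FSTL3 antibody to printed compounds.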 The settings on record: higher = more signal.
The nature of experiment [2]: binders from COS7 lysate, DM2A8 probe, primary screen, torsin A project, cell lysate, small-molecule microarray, fluorescence 635/667 (AID 1065). The settings on record: higher = more signal, COS7 lysate expressing mutant human TOR1A.
Experiment [3] in a line: small molecules captured by biotinylated probe aFGF2 – biochemical, small-molecule microarray, fluorescence 635/667, stem cell growth factor project, primary screen (AID 1067).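 Note: measures binding of biotinylated aFGF2 protein to printed compounds on slides; z-score merges feature fluorescence and signal-to-noise across triplicate slides.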 The settings on record: higher = more signal.
Experiment [4] is described as follows: small molecules captured by biotinylated probe aFGF10 – biochemical, small-molecule microarray, fluorescence 635/667, stem cell growth factor project, primary screen (AID 1071).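 Note: score merges 667 nm spot intensity and signal to noise from triplicate slides.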 The following applies: higher = more signal.
The target of experiment [5] is Neurogenic locus notch homolog protein 2 (Homo sapiens) (UniProt Q04721). Briefly: small molecules binding Notch2 protein – biochemical, small-molecule microarray, 635 nm fluorescence, stem cell growth factors, primary screen (AID 1073). The following applies: higher = more signal.
Sequence of Neurogenic locus notch homolog protein 2 (Homo sapiens) (Q04721 whole entry, looked up, canonical isoform): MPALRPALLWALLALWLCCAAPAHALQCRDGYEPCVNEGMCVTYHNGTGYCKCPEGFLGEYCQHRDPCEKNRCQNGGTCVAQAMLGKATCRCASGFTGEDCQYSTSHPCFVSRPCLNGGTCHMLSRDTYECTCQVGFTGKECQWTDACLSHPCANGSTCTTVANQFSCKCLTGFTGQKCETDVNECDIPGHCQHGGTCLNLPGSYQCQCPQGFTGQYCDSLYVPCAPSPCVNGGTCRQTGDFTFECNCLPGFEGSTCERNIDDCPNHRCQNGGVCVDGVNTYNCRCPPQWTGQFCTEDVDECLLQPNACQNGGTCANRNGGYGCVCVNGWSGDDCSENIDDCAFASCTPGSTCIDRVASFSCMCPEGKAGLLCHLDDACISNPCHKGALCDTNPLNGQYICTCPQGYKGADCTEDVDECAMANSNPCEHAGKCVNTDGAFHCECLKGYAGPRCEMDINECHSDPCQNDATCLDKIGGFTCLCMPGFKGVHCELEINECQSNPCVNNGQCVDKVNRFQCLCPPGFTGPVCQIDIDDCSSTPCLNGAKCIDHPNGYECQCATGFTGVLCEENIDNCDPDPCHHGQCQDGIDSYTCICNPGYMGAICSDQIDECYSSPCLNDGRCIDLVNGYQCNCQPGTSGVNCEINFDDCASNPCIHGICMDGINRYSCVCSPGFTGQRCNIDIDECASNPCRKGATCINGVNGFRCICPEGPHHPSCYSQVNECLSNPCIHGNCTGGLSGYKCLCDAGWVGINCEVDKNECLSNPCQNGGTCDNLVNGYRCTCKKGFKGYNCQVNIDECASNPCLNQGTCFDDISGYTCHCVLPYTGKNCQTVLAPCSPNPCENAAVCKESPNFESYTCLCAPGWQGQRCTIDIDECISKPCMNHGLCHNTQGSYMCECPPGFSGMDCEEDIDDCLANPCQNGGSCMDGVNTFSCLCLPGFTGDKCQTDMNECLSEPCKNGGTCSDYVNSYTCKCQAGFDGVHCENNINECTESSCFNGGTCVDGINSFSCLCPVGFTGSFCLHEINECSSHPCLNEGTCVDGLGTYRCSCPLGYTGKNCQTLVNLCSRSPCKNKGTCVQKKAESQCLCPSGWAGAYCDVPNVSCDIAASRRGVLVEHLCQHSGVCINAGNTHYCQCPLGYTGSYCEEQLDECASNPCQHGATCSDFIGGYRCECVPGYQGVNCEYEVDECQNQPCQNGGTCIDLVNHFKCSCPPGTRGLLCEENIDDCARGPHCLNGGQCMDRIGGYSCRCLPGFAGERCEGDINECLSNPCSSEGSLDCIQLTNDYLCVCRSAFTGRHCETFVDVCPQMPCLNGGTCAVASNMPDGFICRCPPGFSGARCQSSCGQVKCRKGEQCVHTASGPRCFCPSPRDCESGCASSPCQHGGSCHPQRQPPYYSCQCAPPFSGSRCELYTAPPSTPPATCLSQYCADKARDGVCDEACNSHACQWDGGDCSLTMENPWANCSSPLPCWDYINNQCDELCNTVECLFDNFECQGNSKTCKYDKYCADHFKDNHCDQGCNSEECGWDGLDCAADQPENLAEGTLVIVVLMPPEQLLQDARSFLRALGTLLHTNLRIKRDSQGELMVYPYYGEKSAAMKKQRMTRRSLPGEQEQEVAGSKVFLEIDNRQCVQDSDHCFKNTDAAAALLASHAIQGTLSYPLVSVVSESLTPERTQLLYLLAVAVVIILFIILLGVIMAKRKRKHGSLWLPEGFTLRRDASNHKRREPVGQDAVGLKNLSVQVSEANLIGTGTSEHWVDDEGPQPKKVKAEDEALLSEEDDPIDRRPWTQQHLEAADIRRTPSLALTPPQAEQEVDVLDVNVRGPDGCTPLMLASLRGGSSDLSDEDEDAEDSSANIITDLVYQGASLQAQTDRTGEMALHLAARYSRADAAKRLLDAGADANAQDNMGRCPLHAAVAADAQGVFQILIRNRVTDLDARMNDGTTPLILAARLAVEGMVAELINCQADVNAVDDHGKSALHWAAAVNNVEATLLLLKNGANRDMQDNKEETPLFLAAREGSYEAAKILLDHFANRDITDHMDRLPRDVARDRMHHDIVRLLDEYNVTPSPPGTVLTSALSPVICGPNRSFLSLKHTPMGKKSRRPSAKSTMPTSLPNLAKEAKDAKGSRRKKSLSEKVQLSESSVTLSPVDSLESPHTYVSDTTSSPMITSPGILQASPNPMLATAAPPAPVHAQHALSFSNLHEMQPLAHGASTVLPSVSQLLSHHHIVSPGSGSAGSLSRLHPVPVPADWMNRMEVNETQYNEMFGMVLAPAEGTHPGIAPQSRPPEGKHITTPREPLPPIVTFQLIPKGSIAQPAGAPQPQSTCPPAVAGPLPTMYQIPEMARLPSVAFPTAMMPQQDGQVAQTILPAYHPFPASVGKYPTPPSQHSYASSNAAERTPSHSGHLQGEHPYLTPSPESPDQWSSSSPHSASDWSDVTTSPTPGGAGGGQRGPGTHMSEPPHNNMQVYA
The target of experiment [6] is Pro-neuregulin-1, membrane-bound isoform (Homo sapiens) (UniProt Q02297). The experiment is described as follows: small molecules binding neuregulin-1 protein – biochemical, small-molecule microarray, fluorescence 635/667, psychiatric disease protein project, primary screen (AID 1075).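 Note: score combines 667 nm spot fluorescence with signal to noise.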 The settings on record: NRG1 binding, 635 nm fluorescence, higher = more signal.
Sequence of Pro-neuregulin-1, membrane-bound isoform (Homo sapiens) (Q02297 whole entry, looked up, the tested form may be a part, canonical isoform): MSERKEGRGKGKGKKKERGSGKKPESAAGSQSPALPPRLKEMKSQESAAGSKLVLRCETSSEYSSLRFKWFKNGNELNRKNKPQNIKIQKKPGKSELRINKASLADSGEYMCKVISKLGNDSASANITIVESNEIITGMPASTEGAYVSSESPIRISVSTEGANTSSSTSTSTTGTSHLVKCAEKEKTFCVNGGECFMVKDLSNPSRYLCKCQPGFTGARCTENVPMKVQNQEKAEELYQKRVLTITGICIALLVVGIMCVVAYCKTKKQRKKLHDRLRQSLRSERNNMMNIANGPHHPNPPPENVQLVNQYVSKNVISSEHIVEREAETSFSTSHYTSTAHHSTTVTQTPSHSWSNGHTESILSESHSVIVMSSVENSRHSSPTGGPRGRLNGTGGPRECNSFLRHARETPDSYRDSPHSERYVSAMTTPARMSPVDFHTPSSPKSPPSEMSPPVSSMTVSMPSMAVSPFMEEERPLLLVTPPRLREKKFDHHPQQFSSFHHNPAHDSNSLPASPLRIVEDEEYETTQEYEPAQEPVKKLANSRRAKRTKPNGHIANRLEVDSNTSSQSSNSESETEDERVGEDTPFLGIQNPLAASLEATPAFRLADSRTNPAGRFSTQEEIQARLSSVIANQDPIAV
Experiment [7] relates to Neuregulin-1 EGF-like domain. The experiment is described as follows: small molecules binding NRG1 EGF domain – biochemical, small-molecule microarray, 635 nm fluorescence, primary screen (AID 1081).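 Note: binding of the protein to compounds printed on small-molecule microarray slides.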 The following applies: higher = more signal.
Experiment [8] can be described thus: FRG1 expression reporter modulators in myotubes – cell-based, C2C12 myotubes, firefly/Renilla luciferase, luminescence, FRG1 inhibition for FSHD, primary screen (AID 1084). The settings on record: FRG1 promoter luciferase, higher = more signal, called active from +8 up or from −8 down.
Experiment [9] is described as follows: small molecules captured by biotinylated probe aFST – biochemical, small-molecule microarray, fluorescence 635/667, stem cell growth factor project, primary screen (AID 1086).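 Note: score merges 667 nm fluorescence with signal-to-noise of each printed compound spot.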 The settings on record: higher = more signal.
Experiment [10] in a line: binders of probe aHhip on microarray, primary screen, stem cell growth factor project, biochemical, small-molecule microarray, fluorescence 635/667 (AID 1087).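 Note: score merges spot fluorescence at 667nm with spot signal to noise ratio.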 The following applies: higher = more signal.
Experiment [11] deals with PRMT1 (protein arginine N-methyltransferase 1). Briefly: small molecules binding arginine methyltransferase PRMT1 – biochemical, small-molecule microarray, 635 nm fluorescence, primary screen (AID 1088).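 Note: binding of Prmt1 protein to compounds spotted on small-molecule microarray slides.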 The following applies: higher = more signal.
The nature of experiment [12]: growth effects on S. cerevisiae YJM789 – YJM789 clinical isolate, OD600, 24 h, basal, primary screen (AID 1089).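 Note: growth of clinical yeast isolate S. cerevisiae YJM 789 seeded 1000 cells per well; test concentration not given here.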 The following applies: higher = more signal, called active from +8 up or from −8 down.
Experiment [13] is described as follows: S. pombe growth modifiers, basal conditions – strain 972, OD600, 24 h, no modulator, primary screen (AID 1090).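 Note: basal condition with compound alone and no growth modifier present; test concentration not given here.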 The settings on record: S. pombe 972 growth, higher = more signal, called active from +8 up or from −8 down.
A short description of experiment [14]: budding yeast growth modifiers under rapamycin – strain BY4716, OD600, 96 h, primary screen (AID 1091). Note: test concentration not given here. The settings on record: S. cerevisiae BY4716 + rapamycin, higher = more signal, called active from +8 up or from −8 down.
The target of experiment [15] is Torsin-1A-interacting protein 2 (Homo sapiens) (UniProt Q8NFQ8). The experiment is described as follows: small molecules binding lysate-expressed LULL1 – cell lysate, human LULL1 lysate, 635/667 nm fluorescence, primary screen (AID 1092).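 Note: probe is lysate of COS7 cells overexpressing human LULL1; score merges per-feature 667 nm fluorescence with signal-to-noise.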 The following applies: small-molecule microarray, hLULL1 lysate binding, 635 nm fluorescence; higher = more signal.
Sequence of Torsin-1A-interacting protein 2 (Homo sapiens) (Q8NFQ8 whole entry, looked up): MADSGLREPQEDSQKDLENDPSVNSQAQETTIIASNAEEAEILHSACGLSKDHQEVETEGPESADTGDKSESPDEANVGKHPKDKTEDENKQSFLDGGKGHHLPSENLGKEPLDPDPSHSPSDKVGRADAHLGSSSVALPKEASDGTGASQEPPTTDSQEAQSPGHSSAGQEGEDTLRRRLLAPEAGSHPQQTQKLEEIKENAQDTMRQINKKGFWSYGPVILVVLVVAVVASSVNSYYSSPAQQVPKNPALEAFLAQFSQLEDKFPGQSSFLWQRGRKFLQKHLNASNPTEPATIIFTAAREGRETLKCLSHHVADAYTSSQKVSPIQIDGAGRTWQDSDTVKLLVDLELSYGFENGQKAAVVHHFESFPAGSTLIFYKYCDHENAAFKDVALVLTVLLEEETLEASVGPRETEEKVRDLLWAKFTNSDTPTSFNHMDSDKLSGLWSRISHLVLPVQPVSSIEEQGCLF
A short description of experiment [16]: optical density change of DRC41 E. coli – strain DRC41, OD650, 24 h, E. coli filamentation project, primary screen (AID 1093).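 Note: MC1000 strain lacking acrAB efflux and sulA so SOS filamentation is blocked; test concentration not given here.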 The settings on record: E. coli DRC41 growth, higher = more signal, called active from +8 up or from −8 down.
A short description of experiment [17]: probe aLefty2 binding to arrayed compounds – biochemical, biotinylated probe, 635/667 nm fluorescence, primary screen (AID 1094).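 Note: score merges spot fluorescence near 667 nm with spot signal-to-noise ratio.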 The following applies: small-molecule microarray, higher = more signal.
For experiment [18], the system named is Noggin (protein binding on small-molecule microarray). The experiment is described as follows: small molecules binding Noggin protein – biochemical, 635/667 nm fluorescence, primary screen (AID 1095).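 Note: score merges 667 nm feature fluorescence with signal to noise over triplicate slides.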 The following applies: 635 nm fluorescence, higher = more signal.
The target in experiment [19] is Neurogenic locus notch homolog protein 3 (Homo sapiens) (UniProt Q9UM47). The experiment is described as follows: small molecules binding NOTCH3 protein – biochemical, 635/667 nm fluorescence, primary screen (AID 1096). The following applies: small-molecule microarray, 635 nm fluorescence, higher = more signal.
A short description of experiment [20]: probe aEGFR binding to arrayed compounds – biochemical, biotinylated probe, 635/667 nm fluorescence, primary screen (AID 1097).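 Note: probe is a biotinylated anti-EGFR antibody binding compounds printed on slides; score combines fluorescence near 667 nm and signal to noise of each spot.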 The following applies: small-molecule microarray, higher = more signal.

For `CC(CO)N1C(=O)[C@@H]2[C@H]3C(=O)OCC=C[C@H]3OC23C=CCN(c2ccc(Cl)cc2)C(=O)[C@@H]13` (stereo not given in full), the composite z-score in experiment [1] was 1.22; in experiment [2], -1.45; in experiment [3], -0.19; in experiment [4], -1.14; in experiment [5], -1.68; in [6] it was -0.87. The composite z-score in experiment [7] is 0.688; in [9] it was -0.672; in experiment [10], -0.169; in [11], -0.421; in [15], -0.391; in experiment [17], 0. The composite z-score is -2.26 in experiment [18], -1.05 in experiment [19] and -0.297 in experiment [20]. Moreover, the z-score in experiment [8] was 0.529 (inactive); in [12], -0.686 (inactive); in [13], -0.244 (inactive); in experiment [14], -0.404 (inactive); in [16], 0.612 (inactive).

Turning to `COCCOC(=O)N1C(=O)[C@@]2(c3cc(C#CCNC(N)=O)ccc31)[C@H](c1ccc(OCCO)cc1)N1[C@H](c3ccccc3)[C@H](c3ccccc3)OC(=O)[C@H]1[C@@H]2C(N)=O`, the composite z-score in experiment [1] was found to be 0.423; in experiment [2], 0.278; in [3], 0.0541; in [4] it was 0.913; in experiment [5], 1.49; in experiment [6], 0.897. For the same compound, the composite z-score in experiment [7] amounted to 0.809; in [9] it was 0.715; in experiment [10] it was 0.351; in experiment [11], 0.981; in experiment [15], 1.92; in experiment [17], 0.221. Moreover, the composite z-score in experiment [18] came out at 0.228; in experiment [19], 0.542; in experiment [20], 0.387. Also, the z-score in [8] is 0.47 (inactive); in experiment [12], 2.18 (inactive); in [13], 1.16 (inactive); in experiment [14], 2.29 (inactive); in [16] it was 1.11 (inactive).

In the case of `O=C1[C@@H]2[C@@H](CC(COc3ccccc3)=C3[C@@H](CCc4ccccc4)OB(O)C[C@@H]32)C(=O)N1Cc1ccccc1`, the composite z-score in experiment [1] was -0.559; in [2], 0.242; in experiment [3] it was -0.0737; in [4], 0.265; in [5], 0.697; in experiment [6], 0.81. Besides, the composite z-score in experiment [7] was -0.113; in experiment [9], 0.531; in [10], -0.289; in [11] it was -0.0537; in experiment [15], 0.828; in experiment [17] it was -0.274. For the same compound, the figures for the composite z-score in experiment [18], in experiment [19] and in experiment [20] were 0.204, 0.359 and -0.116, respectively. For the same compound, the z-score in experiment [8] was 0.0109 (inactive); in experiment [12], -0.402 (inactive); in experiment [13], -1.04 (inactive); in experiment [14] it was 0.297 (inactive); in experiment [16] it was -0.874 (inactive).

With `COCCCNC(=O)[C@@]1(Sc2ccc(C)cc2)CC(=O)N(Cc2ccccc2Cl)[C@@H]1c1ccc(CO)cc1I`, the composite z-score in [1] is 0.386; in [2] it was -0.983; in experiment [3], -0.191; in experiment [4], -0.304; in experiment [5], -0.911; in experiment [6], 1.08. For the same compound, the composite z-score is 0.449 in experiment [7]; -0.431 in [9]; -0.0994 in experiment [10]; -0.76 in experiment [11]; 1.04 in experiment [15]; -0.0654 in [17]. Also, the composite z-score is -0.691 in [18], -0.318 in experiment [19] and -0.249 in [20]. Moreover, the z-score in [8] was -2.5 (inactive); in [12] it was -0.89 (inactive); in experiment [13] it was -2.01 (inactive); in experiment [14] it was 0.0449 (inactive); in experiment [16], 0.668 (inactive).

For the compound `CCOC(=O)C[C@H]1[C@H](OC(=O)c2ccc(C(=O)c3ccccc3)cc2)[C@@H](NC(=O)CC(C)C)c2cc(OCCCO)ccc2N1C(=O)Cc1ccc(OC)cc1`, the composite z-score in [1] was 0.134; in experiment [2], 0.819; in experiment [3], -0.105; in experiment [4], 0.209; in experiment [5], 0.342; in experiment [6], 0.517. Further, the composite z-score in experiment [7] is 0.2; in experiment [9] it was 0.51; in [10], -0.0074; in [11], 0.451; in experiment [15] it was 0.663; in experiment [17], 0.0351. Also, the composite z-score in experiment [18] was -0.114; in experiment [19], 0.477; in experiment [20], -0.0585. Also, the z-score in [8] was -1.69 (inactive); in experiment [12], 0.247 (inactive); in experiment [13], 0.22 (inactive); in [14] it was 0.265 (inactive); in experiment [16], -0.113 (inactive).
